Among the test systems are NCI-H23 lung; NCI-H226 lung; NCI-H322M lung; HOP-62 NSCLC; NCI-H460 lung; HOP-92 NSCLC; NCI-H522 lung; A549/ATCC NSCLC; 786-0 renal; DU-145 prostate; K-562 leukemia; MALME-3M melanoma; MDA-MB-231 breast; RXF 393 renal; SF-268 CNS; SF-539 CNS; UACC-257 melanoma; M14 melanoma; SF-295 CNS; COLO 205 colon.
Common to all, as to assay: NCI-60 one-dose screen, 48 h (100 = growth as untreated, 0 = no growth, -100 = all killed)
Holding throughout (details): 10 µM unless noted

About 83,000 compounds went through this panel and 20% of them were active in at least one assay; those are over-represented in the sample as a whole.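 Activity criterion: percent growth below 10, measured after cells in 96-well plates were exposed to a single compound concentration for 48 hours.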 Unmarked numbers belong to inactive results. The source made the active and inactive calls.

Consider `CCN(CC)CCCCCCCNc1cc(OC)cc2c(C)ccnc12`, for which the growth in the test on NCI-H23 lung was 87.6%; in the test on NCI-H226 lung it was 86.6%; in the test with NCI-H322M lung it was 94.8%; in the test on HOP-62 NSCLC it was 93.3%; in the test with NCI-H460 lung it was 85.2%; in the test with HOP-92 NSCLC, 57.5%. Further, the growth in the test with NCI-H522 lung is 71.4%; in the test with A549/ATCC NSCLC it was 94.7%; in the test with 786-0 renal, 80.8%; in the test on DU-145 prostate it was 102%; in the test on K-562 leukemia it was 36.7%; in the test on MALME-3M melanoma, 103%. Further, the growth is 54.1% with MDA-MB-231 breast; 91.6% in the test on RXF 393 renal; 91.1% in the test with SF-268 CNS; 91.3% in the test on SF-539 CNS; 92.6% in the test on UACC-257 melanoma; 97.6% in the test on M14 melanoma.

In the case of `C#CC[C@@H]1C[C@]2(C)[C@H]3CC=C4[C@H]5[C@@H](C)[C@H](C)CC[C@]5(C(=O)NCCCCCCCCN)CC[C@@]4(C)[C@]3(C)CC[C@H]2C(C)(C)[C@H]1OC(C)=O`, the growth was 79.3% in the test on NCI-H23 lung; 94.6% in the test on NCI-H226 lung; 80.4% with NCI-H322M lung; 104% in the test on HOP-62 NSCLC; -63.8% (active) in the test with NCI-H460 lung; 53.1% in the test with HOP-92 NSCLC. The growth in the test on NCI-H522 lung was -1.25% (active); in the test with A549/ATCC NSCLC, 46.5%; with 786-0 renal, 80.6%; in the test with DU-145 prostate, 41.8%; with K-562 leukemia, -23.4% (active); with MALME-3M melanoma it was 66%. Moreover, the growth in the test on MDA-MB-231 breast is 56%; in the test with RXF 393 renal, 70.4%; with SF-268 CNS it was 92.9%; in the test with SF-539 CNS, 83.8%; in the test on UACC-257 melanoma it was 100%; with M14 melanoma, 29.3%.

Regarding `CC1=NC(c2ccc(Cl)cc2)C2=C(N1)/C(=C/c1ccc(Cl)cc1)CCC2` (configuration not stated), the growth is 81.8% in the test on NCI-H23 lung; 113% with NCI-H226 lung; 94.5% with NCI-H322M lung; 106% in the test on HOP-62 NSCLC; 99.4% with NCI-H460 lung; 86.4% with HOP-92 NSCLC. Besides, the growth in the test on NCI-H522 lung was 98.6%; in the test with A549/ATCC NSCLC, 89%; in the test on 786-0 renal, 92.7%; in the test on DU-145 prostate it was 105%; in the test on K-562 leukemia it was 76.6%; in the test on MALME-3M melanoma, 96.4%. Moreover, the growth was 107% in the test with MDA-MB-231 breast; 90.8% in the test with RXF 393 renal; 99.3% in the test with SF-268 CNS; 103% in the test with SF-539 CNS; 93.7% in the test with UACC-257 melanoma; 65.3% in the test with M14 melanoma.

Regarding `C=CCn1c(SCC(=O)Nc2ccc(C(=O)/C=C/c3ccc(Cl)cc3)cc2)nnc1-c1ccc(Cl)cc1`, the growth is 82.8% in the test on NCI-H23 lung; 83.1% with NCI-H226 lung; 110% in the test with NCI-H322M lung; 78.2% in the test with HOP-62 NSCLC; 99.5% with NCI-H460 lung; 91% in the test with HOP-92 NSCLC. Also, the growth was 68.4% with NCI-H522 lung; 73.8% in the test on A549/ATCC NSCLC; 93.9% in the test on 786-0 renal; 100% with DU-145 prostate; 72.5% with K-562 leukemia; 93.2% in the test with MALME-3M melanoma. Besides, the growth with MDA-MB-231 breast is 86.4%; with RXF 393 renal it was 99.9%; in the test with SF-268 CNS it was 82.7%; with SF-539 CNS it was 99.2%; with UACC-257 melanoma it was 99%; with M14 melanoma, 95.5%.

As to `CCCNC(=S)N/N=C(\C)c1ccccn1`, the growth was 35.7% with NCI-H23 lung; 21.5% with NCI-H226 lung; 4.31% (active) in the test on NCI-H322M lung; 44% in the test with HOP-62 NSCLC; 17.7% in the test with NCI-H460 lung; 37.2% with HOP-92 NSCLC. Besides, the growth was 56.4% in the test with NCI-H522 lung; 31.7% in the test with A549/ATCC NSCLC; 20.4% with 786-0 renal; 34.3% in the test with DU-145 prostate; 17% in the test with K-562 leukemia; 24.3% with MALME-3M melanoma. Also, the growth was 41.1% in the test with MDA-MB-231 breast; 10.4% with RXF 393 renal; 38.7% in the test on SF-268 CNS; 24.2% in the test with SF-539 CNS; 12% with UACC-257 melanoma; 6.11% (active) in the test on M14 melanoma.

Turning to `C=C(C)[C@@H]1CC[C@]2(C)[C@H](CC=C3[C@@H]4C[C@](C)(C(=O)N5CCN(C)CC5)CC[C@]4(C)CC[C@]32C)[C@@]1(C)CCC#N`, the growth in the test with NCI-H23 lung was 72.5%; in the test with NCI-H226 lung, 69.6%; in the test with NCI-H322M lung, 85.1%; in the test on HOP-62 NSCLC it was 63.1%; with NCI-H460 lung, 28%; in the test with HOP-92 NSCLC it was 32.7%. The growth in the test on NCI-H522 lung was 79.8%; in the test on A549/ATCC NSCLC it was 55.3%; with 786-0 renal, 71.5%; in the test with DU-145 prostate, 88.3%; with K-562 leukemia it was 23.4%; in the test with MALME-3M melanoma, 77%. Besides, the growth was 85.9% in the test with MDA-MB-231 breast; 84.9% with RXF 393 renal; 72.5% in the test on SF-268 CNS; 95% in the test with SF-295 CNS; 70.2% in the test with SF-539 CNS; 51.4% in the test with UACC-257 melanoma. For the same compound, the growth with M14 melanoma is 66.6%.

Take `CC(OC(=O)Nc1cccc(Cl)c1)C(=O)O` (configuration not stated): the growth was 97.9% with NCI-H23 lung; 96.4% in the test on NCI-H226 lung; 101% in the test on NCI-H322M lung; 86.7% in the test with HOP-62 NSCLC; 108% in the test on NCI-H460 lung; 92.2% in the test with HOP-92 NSCLC. Moreover, the growth in the test on NCI-H522 lung is 80.9%; in the test with A549/ATCC NSCLC it was 99.1%; in the test on 786-0 renal, 96%; with DU-145 prostate, 113%; in the test with K-562 leukemia it was 92.3%; in the test with MALME-3M melanoma, 116%. In addition, the growth in the test on MDA-MB-231 breast is 109%; in the test with RXF 393 renal, 98.4%; in the test on SF-268 CNS, 99.6%; in the test on SF-295 CNS it was 75.3%; with SF-539 CNS it was 99.1%; in the test with UACC-257 melanoma it was 91.5%. Also, in the test on M14 melanoma, the growth was 95.5%.

On to `COCCCNCC(=O)Nc1c(C)cccc1C`, for which the growth in the test with NCI-H23 lung is 110%; with NCI-H226 lung, 106%; in the test on NCI-H322M lung, 139%; with HOP-62 NSCLC, 107%; with NCI-H460 lung, 116%; with NCI-H522 lung it was 112%. Further, the growth is 96.7% in the test with A549/ATCC NSCLC; 93.8% with 786-0 renal; 113% in the test on DU-145 prostate; 120% in the test with K-562 leukemia; 96.6% with MDA-MB-231 breast; 113% with RXF 393 renal. Also, the growth in the test with SF-268 CNS is 109%; in the test on SF-539 CNS it was 95.3%; in the test on UACC-257 melanoma, 106%; with M14 melanoma, 114%.

Regarding `CCOC(=O)c1ccc(NCCC(=O)O)cc1`, the growth with NCI-H23 lung is 107%; in the test on NCI-H226 lung it was 100%; in the test on NCI-H322M lung it was 104%; in the test on HOP-62 NSCLC, 95.9%; in the test with NCI-H460 lung, 116%; with NCI-H522 lung it was 91.3%. The growth with A549/ATCC NSCLC is 103%; in the test with 786-0 renal it was 96.2%; in the test with COLO 205 colon, 121%; in the test with DU-145 prostate it was 126%; with K-562 leukemia, 90.4%; in the test with MALME-3M melanoma it was 110%. Also, the growth with MDA-MB-231 breast is 122%; in the test with RXF 393 renal, 111%; with SF-268 CNS, 119%; in the test with SF-539 CNS, 112%; in the test with UACC-257 melanoma, 104%; with M14 melanoma, 104%.

Values taken from PubChem BioAssay (NCI).
